Screens deposited in PubChem by National Center for Advancing Translational Sciences (NCATS).
Compounds with a hit are over-represented: about 7.8% of the library has one in this group of screens.
TSHR ag – TSH receptor (human) agonism | P16473 | AID 926 | HEK293-CNG-TSHR cells (CNG channel as cAMP sensor), membrane potential dye, cAMP | hit rate 0.48% among 73,000 | Potency, µM (doses to about 57.1 µM), usual class: activators; active means well fitted activation curve with a large enough effect in the main read-out, with a control signal flat, not every such curve was filed as active; inconclusive means small, poorly fitted or top-dose-only effect, or a change in a side signal; inactive means no such curve, though single readings can be large or run the other way; reference of the percent scale not stated here;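 further: the control signal comes from parental cells without the receptor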
Target sequence (P16473 whole entry, looked up): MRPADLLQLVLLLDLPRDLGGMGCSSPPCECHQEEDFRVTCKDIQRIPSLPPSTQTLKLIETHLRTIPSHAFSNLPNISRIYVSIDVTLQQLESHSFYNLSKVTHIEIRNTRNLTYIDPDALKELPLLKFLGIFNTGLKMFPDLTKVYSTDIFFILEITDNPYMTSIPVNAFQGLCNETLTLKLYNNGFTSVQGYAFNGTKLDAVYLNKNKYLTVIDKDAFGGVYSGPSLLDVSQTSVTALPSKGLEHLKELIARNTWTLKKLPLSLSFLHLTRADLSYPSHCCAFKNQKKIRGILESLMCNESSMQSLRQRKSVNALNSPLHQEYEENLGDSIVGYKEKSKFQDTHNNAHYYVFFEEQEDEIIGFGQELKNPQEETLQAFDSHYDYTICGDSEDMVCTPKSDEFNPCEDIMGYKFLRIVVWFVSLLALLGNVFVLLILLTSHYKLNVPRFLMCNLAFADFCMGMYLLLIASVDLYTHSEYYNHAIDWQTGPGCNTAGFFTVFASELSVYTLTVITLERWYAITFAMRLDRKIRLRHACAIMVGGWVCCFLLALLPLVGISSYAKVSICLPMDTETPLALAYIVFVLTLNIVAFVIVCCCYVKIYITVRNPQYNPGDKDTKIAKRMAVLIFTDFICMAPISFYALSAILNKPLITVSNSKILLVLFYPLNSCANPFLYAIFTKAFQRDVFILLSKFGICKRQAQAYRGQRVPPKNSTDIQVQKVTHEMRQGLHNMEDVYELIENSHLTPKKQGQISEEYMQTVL
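cAMP rise detected as CNG-channel membrane depolarization by fluorescent dye (emission 590 nm), 30 min after compound, following 60 min dye loading containing 100 uM RO 20-1724 at room temperature. Cells: TSHR/CNG HEK 293, with parental CNG HEK 293 as control.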
HEK293 cAMP cs – raises cAMP in parental HEK293 cells, TSHR agonist counter-screen; parental HEK293 CNG cAMP sensor, membrane potential fluorescence; Potency, µM (titrated, usually from 57.1 µM), hits mostly activators; hit rate 2.5% among 73,000; further: nearly all actives have a fitted effect of over 55% in size
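Counterscreen for endogenous-receptor signalling: CNG-channel HEK 293 cells report cAMP rise by membrane depolarization. After 60 min dye equilibration with 100 uM RO 20-1724, compounds incubated 30 min before bottom-read fluorescence at 590 nm.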
Bst PK mod – pyruvate kinase (B. stearothermophilus) modulation. purified pyruvate kinase, luminescence ATP production; ribose 5-phosphate activator present at AC10. Potency, µM. hit rate 1.2% among 51,000; in the data active means potency below about 11 µM; inconclusive means mostly about 12 µM to 25 µM;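 the screen sought inhibitors and activators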
ALOX15 inhib – blocks human 15-lipoxygenase activity. P16050. purified 15hLO-1, xylenol orange hydroperoxide absorbance. Potency, µM (top dose mostly 57.1 µM), usual class: inhibitors. AID 887. hit rate 1.4% among 74,000; further: nearly all actives have a fitted effect of over 55% in size
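Compounds were preincubated 15 min at room temperature with 40 nM purified human enzyme (25 mM Hepes pH 7.5, 0.01% Triton X-100); 50 uM arachidonic acid reacted 6 min. Fe-xylenol orange detection, 30 min, absorbance ratio 573/405 nm.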
FLuc inh – firefly luciferase inhibition. AID 411. P08659. hit rate 2.2% among 72,000. Potency, µM (series often up to 57.1 µM), hits mostly inhibitors. purified firefly luciferase, luminescence, 8 min; further: nearly all actives have a fitted effect of over 40% in size
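Inhibition of light generation by firefly luciferase from ATP and luciferin was profiled with concentration-response curves per sample, ATP held at 10 uM within the enzyme's linear range. Plates were read by luminescence after an 8-minute ambient incubation.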
Tau filament bind – binds recombinant human tau filaments | P10636 | recombinant tau filaments, thioflavin S fluorescence, 15 h; filaments grown with octadecylsulfate alongside compound | Potency, µM (highest dose often 57.1 µM) | hit rate 2% among 71,000;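 further: actives lower thioflavin S fluorescence by blocking filaments or displacing dye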
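Thioflavine S fluorescence (ex 450, em 510 nm) reports filaments formed from 1 uM human tau plus 30 uM ODS over 15 h at 37 C (10 mM HEPES pH 7.4, 100 mM NaCl, 5 mM DTT); compounds displacing dye or blocking filaments lower signal.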
Hits are given with their value; – = inactive; ? = inconclusive; · = not tested or not shown; [ ] = remark or other dose. Unless noted, the call rests on the fitted dose curve; in most records, active means well fitted curve in the direction sought with a large enough effect; inconclusive means small, poorly fitted or top-dose-only effect, or another doubt; inactive means no such curve, though single readings can be large; an effect the other way counts as inactive or inconclusive.

SMILES	TSHR ag	HEK293 cAMP cs	Bst PK mod	ALOX15 inhib	FLuc inh	Tau filament bind
COC(=O)c1cccc(Nc2nc3ccccc3nc2C)c1	?	32µM	·	–	–	–
CNC[C@H](O)c1ccc(O)c(O)c1	·	·	·	–	–	–
C=CCn1c(-c2cccs2)nc2nc3ccccc3nc21	–	–	·	–	20µM	20µM
CCOC(=O)c1cnc(SCC(=O)Nc2nc(C)c(C)s2)nc1N	?	?	–	–	–	–
CCc1ccc(NC(=O)c2cc(-c3ccco3)on2)cc1	–	–	–	–	?	16µM
COc1ccc([C@@H]2OC[C@]3(COC(C)=O)[C@H](C)C=C(C)[C@@H]2[C@H]3C)cc1	?	?	·	·	–[11.4 µM]	?
O=S(=O)(Nc1ccc2c(c1)OCCO2)c1cccc2cccnc12	–	–	3.3	–	–	–
Cn1c(=S)c2[nH]c(SCCN3C(=O)c4ccccc4C3=O)nc2n(C)c1=O	–[11.4 µM]	–[11.4 µM]	·	–[11.4 µM]	–[11.4 µM]	–[11.4 µM]
CCCN(CCC)S(=O)(=O)c1ccc(C(=O)Nc2nnc(-c3cccc(OC)c3)o2)cc1	–	–	–	–	–	–
COc1cc(C2Nc3cccc4cccc(c34)N2)cc(OC)c1O	–	–	–	–	–	4µM
Cc1cccn2c(=O)c(/C=C(\C#N)S(=O)(=O)c3ccccc3)c(N3CCN(C)CC3)nc12	·	·	–	·	–	·
O=C1C(c2ccncc2)=C(O)c2ccccc21	–	–	?	–	13µM	?
CN(C)CCNc1c2c(c(C#N)c3nc4ccccc4n13)CCCC2	?	–	–	–	–	–
C=CCN1CCc2c(cc(O)c(O)c2Cl)[C@H](c2ccccc2)C1	–	–	·	?	–	–
CNc1ccccc1C(=O)OCC(=O)c1ccccc1	–[11.4 µM]	–[11.4 µM]	·	–[11.4 µM]	·	·
COc1cccc(-c2cncnc2NCc2cccc(C)c2)c1	?	?	·	–	–[2.29 µM]	–
CCCCCSc1nnc(-c2cc(Br)ccc2N)c(=O)[nH]1	?	?	–	–	–	10µM
CCN(CC)CC[n+]1ccc2c(C)c3[nH]c4ccc(O)cc4c3c(C)c2c1	–[11.4 µM]	–[11.4 µM]	·	?	–[11.4 µM]	4µM
Cc1ccc(C(=O)C2CCN(CC(=O)Nc3ccc(N(C)C)cc3)CC2)cc1	–	–	–	–	–	20µM
O=c1c(/C=N/O)c(Nc2ccccc2)nc2ccccn12	–	–	·	?	–	–
COc1cc2c(C#N)c(N3CCCCC3)nc(N)c2c(N)n1	–	–	–	–	20µM	–
N#CC(C#N)=CNCCN1CCN(C=C(C#N)C#N)CC1	–[11.4 µM]	–[11.4 µM]	·	–[11.4 µM]	–[11.4 µM]	–[11.4 µM]
Cc1noc(C)c1-c1nc(Nc2ccc(F)cc2)c2ccccc2n1	–	–	·	15.8µM	–[2.29 µM]	–
COc1ccc(CNc2ccnc(-c3ccoc3)n2)c(OC)c1	?	?	·	–	–[2.29 µM]	–
CO/N=C(\C)CCN1CCCc2nc(C)c(C)cc21	–[11.4 µM]	–[11.4 µM]	·	–[11.4 µM]	–[11.4 µM]	·
SMILES	TSHR ag	HEK293 cAMP cs	Bst PK mod	ALOX15 inhib	FLuc inh	Tau filament bind
CC1CCCC(C)N1C(=O)Cn1c(SCC(=O)NCc2ccc3c(c2)OCO3)nc2ccccc21 (stereo not drawn)	?	15.8µM	–	–	–	–
C[C@@H](C(=O)O)c1ccc(C[C@@H]2CCCC2=O)cc1	–	–	·	–	–	–
c1cnc(N2CCN(c3ncnc4c3oc3ccccc34)CC2)nc1	·	–	–	–	–	–
O=C(CSc1nnnn1-c1ccccc1)N1CCc2ccccc2C1	?	15.8µM	–	–	–	–
COC(=O)[C@@]1(Cc2ccc(F)cc2)[C@H]2c3cc(C(=O)N4CCCC4)n(Cc4cc(C)n(C)n4)c3C[C@H]2CN1C(=O)c1ccccc1	?	16µM	·	·	·	–
O=c1ccc2cc3c([nH]c4ccc(Br)cc43)oc-2c1O	–	–	–	25µM	–	13µM
COc1ccccc1N1CCN(c2nc(-c3ccccc3)cc(C(F)(F)F)n2)CC1	–[11.4 µM]	–	–	–	–	–
NC(CSS(=O)(=O)O)=N[C@@H]1C[C@H]2CC[C@@H]1C2	–[11.4 µM]	–[11.4 µM]	·	–[11.4 µM]	–[11.4 µM]	–[11.4 µM]
N#CCC(=O)N1CCn2c1nc1ccccc12	–	–	–	–	–	–
O=C(CN(Cc1ccc2c(c1)OCO2)C(=O)CSc1nc2ccccc2o1)NC1CCCCC1	?	16µM	–	–	–	–
NC(=O)c1sc2nc3c(c(-c4ccco4)c2c1N)CCC3	–	–	?	–	–	16µM
c1coc(-c2nc3ccccc3nc2-c2ccco2)c1	?	?	·	25µM	–	13µM
CCc1cc(N2CCOCC2)cc2c1[nH]c1ccccc12	–	–	·	–	–	25µM
N#CC1=C(N)N=C(SCc2ccccc2)C(C(N)=O)C12CCCCC2 (stereo not drawn)	–	–	–	–	–	6.31µM
CCOC(=O)c1sc(NC(=O)c2cccs2)cc1C	–	–	·	–	2µM	–
O=C(CSc1nc2ccccc2c(=O)n1Cc1ccc(C(=O)NC2CC2)cc1)NCc1ccco1	–	–	–	–	–	–
